PubChem BioAssay AID1159580 (chemical genetic matrix, 2015)
Several values for one entry are separate records, joined by “and”; a condition that tells them apart may be missing. Equal entries are not always repeated. In all, about 5,500 compounds went through this assay and about 2,000 (36%) were called active. About 18% were inconclusive and are not listed. No stated cut-off is given here; in the data, active means normalized growth mostly below about 0.91 (no sharp cut-off); inconclusive means no clear call, values can overlap the other calls; inactive means mostly above about 0.92. This is one part of the list.

Test: chemical genetic growth profiling, strain panel (AID 1159580);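 further: tested at 20 µM; growth read once vehicle control cultures reached saturation at 30 °C; 1 = growth at the plate median or of vehicle wells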
Conditions: S. cerevisiae deletion strains, growth OD

Measured: normalized growth

CN(C)[C@@H]1C(=O)C(C(N)=O)=C(O)[C@@]2(O)C(=O)C3=C(O)c4c(O)cccc4[C@@](C)(O)[C@H]3[C@H](O)[C@@H]12
inactive: locus YAL013W, strain DEP1, stronger effect = lower value 1.01 | locus YAL021C, strain ccr4, stronger effect = lower value 1.02 | locus YAL026C, strain drs2, stronger effect = lower value 1.01 | locus YAL030W, strain snc1, stronger effect = lower value 1 | locus YBL061C, strain skt5, stronger effect = lower value 1.02 | locus YBR009C, strain hhf1, stronger effect = lower value 1.01 | locus YBR021W, strain FUR4, stronger effect = lower value 0.99 | locus YBR023C, strain chs3, stronger effect = lower value 1.02 | locus YBR171W, strain sec66, stronger effect = lower value 1.02 | locus YBR229C, strain ROT2, stronger effect = lower value 1 | locus YBR231C, strain swc5, stronger effect = lower value 0.991 | locus YBR279W, strain paf1, stronger effect = lower value 1.02 | locus YCL011C, strain gbp2, stronger effect = lower value 1.01 | locus YCL016C, strain dcc1, stronger effect = lower value 1.01 | locus YCL029C, strain bik1, stronger effect = lower value 0.998 | locus YCL061C, strain MRC1, stronger effect = lower value 1.01 | locus YCL069W, strain vba3, stronger effect = lower value 1.02 | locus YCR088W, strain abp1, stronger effect = lower value 1.02 | locus YDL005C, strain med2, stronger effect = lower value 1.02 | locus YDL035C, strain GPR1, stronger effect = lower value 1 | locus YDL040C, strain nat1, stronger effect = lower value 1.03 | locus YDL074C, strain BRE1, stronger effect = lower value 1.01 | locus YDL101C, strain DUN1, stronger effect = lower value 1.01 | locus YDL134C, strain PPH21, stronger effect = lower value 0.995 | locus YDL185W, strain tfp1, stronger effect = lower value 0.988 | locus YDL192W, strain arf1, stronger effect = lower value 0.998 | locus YDR001C, strain nth1, stronger effect = lower value 1.02 | locus YDR069C, strain doa4, stronger effect = lower value 1 | locus YDR101C, strain arx1, stronger effect = lower value 1.01 | locus YDR137W, strain rgp1, stronger effect = lower value 0.975 | locus YDR150W, strain NUM1, stronger effect = lower value 1.01 | locus YDR159W, strain sac3, stronger effect = lower value 1.05 | locus YDR162C, strain NBP2, stronger effect = lower value 0.992 | locus YDR195W, strain ref2 1.01 | locus YDR297W, strain sur2, stronger effect = lower value 1.02 | locus YDR318W, strain mcm21, stronger effect = lower value 0.999 | locus YDR334W, strain swr1, stronger effect = lower value 1.01 | locus YDR335W, strain msn5, stronger effect = lower value 1.02 | locus YDR388W, stronger effect = lower value 1 | locus YDR392W, strain spt3, stronger effect = lower value 1.02 | locus YDR502C, strain sam2, stronger effect = lower value 0.994 | locus YEL003W, strain gim4, stronger effect = lower value 1.01 | locus YEL037C, strain rad23, stronger effect = lower value 1.02 | locus YEL061C, strain CIN8 (second series), stronger effect = lower value 1.01 | locus YEL061C, strain CIN8, stronger effect = lower value 1 | locus YER015W, strain faa2, stronger effect = lower value 1.01 | locus YER016W, strain bim1, stronger effect = lower value 1 | locus YER110C, stronger effect = lower value 1 | locus YER111C, strain swi4, stronger effect = lower value 1.01 | locus YER155C, strain BEM2 (second series), stronger effect = lower value 0.995 | locus YER155C, strain BEM2, stronger effect = lower value 1.01 | locus YER167W, strain BCK2, stronger effect = lower value 1.01 | locus YFR010W, strain ubp6, stronger effect = lower value 1 | locus YGL078C, strain dbp3, stronger effect = lower value 0.984 | locus YGL086W, strain mad1, stronger effect = lower value 0.982 | locus YGL167C, strain pmr1, stronger effect = lower value 1.01 | locus YGL173C, strain kem1, stronger effect = lower value 1 | locus YGL227W, strain vid30, stronger effect = lower value 1.04 | locus YGL240W, strain doc1, stronger effect = lower value 1.01 | locus YGL248W, strain PDE1, stronger effect = lower value 1 | locus YGL253W, strain hxk2, stronger effect = lower value 1.02 | locus YGR078C, strain PAC10, stronger effect = lower value 1 | locus YGR135W, strain pre9, stronger effect = lower value 0.987 | locus YGR252W, strain gcn5, stronger effect = lower value 0.967 | locus YHR013C, strain ard1, stronger effect = lower value 1 | locus YHR027C, strain rpn1, stronger effect = lower value 1.02 | locus YHR030C, strain SLT2, stronger effect = lower value 1 and 0.979 | locus YHR079C, strain IRE1 (second series), stronger effect = lower value 0.992 | locus YHR079C, strain IRE1, stronger effect = lower value 0.98 | locus YHR094C, strain hxt1, stronger effect = lower value 0.999 | locus YHR129C, strain ARP1, stronger effect = lower value 1.01 | locus YHR142W, strain chs7, stronger effect = lower value 1.05 | locus YHR200W, strain rpn10, stronger effect = lower value 1 | locus YIL066C, strain RNR3, stronger effect = lower value 1 | locus YIL073C, strain SPO22, stronger effect = lower value 1.02 | locus YIL125W, strain kgd1, stronger effect = lower value 0.998 | locus YIR030C, strain dcg1, stronger effect = lower value 0.997 | locus YJL092W, strain hpr5, stronger effect = lower value 1.02 | locus YJL095W, strain BCK1 (second series), stronger effect = lower value 1.02 | locus YJL095W, strain BCK1, stronger effect = lower value 0.987 and 0.979 | locus YJL115W, strain asf1, stronger effect = lower value 1.03 | locus YJL129C, strain trk1, stronger effect = lower value 1.05 | locus YJL134W, strain LCB3, stronger effect = lower value 1.01 | locus YJL154C, strain vps35, stronger effect = lower value 1.04 | locus YJL164C, strain tpk1, stronger effect = lower value 0.997 | locus YJL166W, strain qcr8, stronger effect = lower value 1.03 | locus YJL168C, strain set2, stronger effect = lower value 0.998 | locus YJL187C, strain SWE1 (second series), stronger effect = lower value 1.01 | locus YJR043C, strain POL32, stronger effect = lower value 0.992 | locus YJR066W, strain TOR1, stronger effect = lower value 0.928
